What was measured:
Test in all cases: DAPPL (digital affinity profiling via proximity ligation, sequencing); 10 mM Tris-HCl pH 7.5, 50 mM NaCl, 1 mM DTT, 4% glycerol, room temperature, 30 min; GST-TFs on glutathione beads, 16-mer random dsDNA library, 0.1% formaldehyde crosslink after washing; high values mean tight binding
Details in all cases: protein: recombinant; tags: N-terminal GST; dsDNA, one strand shown
FEV = molecular target: T1, FEV (Homo sapiens, UniProt Q99581 1-238)
T1 sequence: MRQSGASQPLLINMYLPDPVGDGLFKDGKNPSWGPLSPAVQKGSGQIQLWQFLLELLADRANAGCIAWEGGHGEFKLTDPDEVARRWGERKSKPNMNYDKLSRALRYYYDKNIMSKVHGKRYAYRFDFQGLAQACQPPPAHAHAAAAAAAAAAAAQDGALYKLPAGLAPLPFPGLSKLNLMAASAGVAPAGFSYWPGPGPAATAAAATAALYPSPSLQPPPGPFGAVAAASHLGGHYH
Method in brief: (§1)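 Yeast served to express human transcription factors as GST fusions, which were then captured on glutathione beads and labelled with DNA barcodes. Pooled with a tag-only sample, they were incubated with 200 nmole of a 16-mer random double-stranded DNA library for 30 min at room temperature in Tris/NaCl/DTT/glycerol buffer, washed, crosslinked with 0.1% formaldehyde, ligated by proximity, amplified by PCR and sequenced. Dividing each hexamer's read frequency for a factor by its frequency for the tag-only sample gives the binding signal.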

ETV5 = ETV5 (Homo sapiens, UniProt P41161 1-510)
ETV5, sequence (P41161 whole entry): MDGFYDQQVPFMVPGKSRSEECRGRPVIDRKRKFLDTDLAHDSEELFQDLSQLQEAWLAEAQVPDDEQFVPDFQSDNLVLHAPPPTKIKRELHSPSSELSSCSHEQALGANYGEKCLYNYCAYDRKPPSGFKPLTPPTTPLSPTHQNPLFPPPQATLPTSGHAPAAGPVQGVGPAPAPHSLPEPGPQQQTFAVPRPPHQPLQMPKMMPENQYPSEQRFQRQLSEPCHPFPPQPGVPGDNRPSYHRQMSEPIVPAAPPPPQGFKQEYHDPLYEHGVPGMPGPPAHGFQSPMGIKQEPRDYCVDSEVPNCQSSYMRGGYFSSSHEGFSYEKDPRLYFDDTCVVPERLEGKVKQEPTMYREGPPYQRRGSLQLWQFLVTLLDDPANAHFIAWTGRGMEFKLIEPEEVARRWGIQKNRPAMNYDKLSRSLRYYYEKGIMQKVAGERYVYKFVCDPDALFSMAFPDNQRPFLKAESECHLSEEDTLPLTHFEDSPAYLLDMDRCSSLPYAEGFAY
Method in brief: as §1

SPIC = molecular target: T2, SPIC (Homo sapiens, UniProt Q8N5J4 1-248)
T2 sequence: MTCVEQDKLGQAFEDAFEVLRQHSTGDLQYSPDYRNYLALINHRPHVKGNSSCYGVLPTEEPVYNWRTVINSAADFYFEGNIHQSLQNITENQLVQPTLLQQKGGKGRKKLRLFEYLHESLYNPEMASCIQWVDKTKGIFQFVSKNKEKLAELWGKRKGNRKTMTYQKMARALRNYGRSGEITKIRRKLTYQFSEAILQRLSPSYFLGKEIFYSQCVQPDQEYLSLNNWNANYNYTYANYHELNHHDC
Method in brief: as §1

ELF4 = ELF4 (Homo sapiens, UniProt Q99607 1-663)
ELF4, sequence (Q99607 whole entry): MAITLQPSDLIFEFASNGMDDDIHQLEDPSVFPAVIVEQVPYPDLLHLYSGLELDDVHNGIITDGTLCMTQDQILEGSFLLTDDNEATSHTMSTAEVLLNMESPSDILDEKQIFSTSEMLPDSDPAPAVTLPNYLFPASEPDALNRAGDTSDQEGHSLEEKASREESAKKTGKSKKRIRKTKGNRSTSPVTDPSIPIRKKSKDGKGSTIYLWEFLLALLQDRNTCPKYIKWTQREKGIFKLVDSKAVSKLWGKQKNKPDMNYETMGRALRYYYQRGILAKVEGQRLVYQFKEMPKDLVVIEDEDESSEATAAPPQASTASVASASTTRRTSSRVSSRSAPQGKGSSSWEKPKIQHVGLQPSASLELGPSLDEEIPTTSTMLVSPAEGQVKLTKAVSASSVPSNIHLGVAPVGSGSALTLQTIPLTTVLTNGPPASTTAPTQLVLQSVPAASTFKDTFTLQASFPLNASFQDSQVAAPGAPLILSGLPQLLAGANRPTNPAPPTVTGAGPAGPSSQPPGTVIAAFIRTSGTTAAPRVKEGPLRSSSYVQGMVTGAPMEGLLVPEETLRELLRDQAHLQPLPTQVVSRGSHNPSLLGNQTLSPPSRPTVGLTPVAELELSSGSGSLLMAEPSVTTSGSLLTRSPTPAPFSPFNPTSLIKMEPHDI
Method in brief: as §1

ELK4 = molecular target: T3, ELK4 (Homo sapiens, UniProt P28324-2 1-405)
T3 sequence: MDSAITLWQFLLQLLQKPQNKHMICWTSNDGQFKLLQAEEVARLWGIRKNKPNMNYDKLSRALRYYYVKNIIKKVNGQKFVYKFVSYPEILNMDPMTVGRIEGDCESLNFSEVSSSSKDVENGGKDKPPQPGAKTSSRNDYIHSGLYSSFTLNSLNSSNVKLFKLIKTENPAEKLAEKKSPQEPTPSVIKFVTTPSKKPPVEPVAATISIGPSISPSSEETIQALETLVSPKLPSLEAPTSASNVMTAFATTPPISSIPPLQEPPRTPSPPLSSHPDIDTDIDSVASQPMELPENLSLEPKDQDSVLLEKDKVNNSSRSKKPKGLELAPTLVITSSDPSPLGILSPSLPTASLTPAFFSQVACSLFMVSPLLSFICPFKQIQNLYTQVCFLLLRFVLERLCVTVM
Method in brief: as §1

ETV2 = molecular target: T4, ETV2 (Homo sapiens, UniProt O00321 1-342)
T4 sequence: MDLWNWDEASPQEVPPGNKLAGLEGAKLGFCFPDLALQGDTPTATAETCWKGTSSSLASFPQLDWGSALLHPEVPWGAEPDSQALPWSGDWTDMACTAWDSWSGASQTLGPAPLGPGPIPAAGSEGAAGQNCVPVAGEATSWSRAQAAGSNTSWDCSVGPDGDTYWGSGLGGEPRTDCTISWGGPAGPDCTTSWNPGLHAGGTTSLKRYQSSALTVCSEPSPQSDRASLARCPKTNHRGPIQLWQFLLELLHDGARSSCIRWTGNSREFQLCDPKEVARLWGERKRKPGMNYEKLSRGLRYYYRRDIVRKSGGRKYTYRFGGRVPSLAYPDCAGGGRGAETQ
Method in brief: as §1

ELF3 = molecular target: T5, ELF3 (Homo sapiens, UniProt P78545 1-371)
T5 sequence: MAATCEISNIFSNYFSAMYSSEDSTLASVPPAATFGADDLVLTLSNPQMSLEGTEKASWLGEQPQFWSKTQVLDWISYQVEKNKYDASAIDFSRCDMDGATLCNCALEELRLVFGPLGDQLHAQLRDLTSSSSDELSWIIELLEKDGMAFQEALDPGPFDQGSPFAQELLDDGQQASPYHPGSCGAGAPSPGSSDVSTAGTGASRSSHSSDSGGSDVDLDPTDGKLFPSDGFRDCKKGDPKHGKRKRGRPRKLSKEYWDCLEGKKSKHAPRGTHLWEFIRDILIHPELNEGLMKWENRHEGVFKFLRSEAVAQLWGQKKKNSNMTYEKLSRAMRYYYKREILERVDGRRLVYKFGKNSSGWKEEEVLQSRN
Method in brief: as §1

ETV1 = ETV1 (Homo sapiens, UniProt P50549 1-477)
ETV1, sequence (P50549 whole entry): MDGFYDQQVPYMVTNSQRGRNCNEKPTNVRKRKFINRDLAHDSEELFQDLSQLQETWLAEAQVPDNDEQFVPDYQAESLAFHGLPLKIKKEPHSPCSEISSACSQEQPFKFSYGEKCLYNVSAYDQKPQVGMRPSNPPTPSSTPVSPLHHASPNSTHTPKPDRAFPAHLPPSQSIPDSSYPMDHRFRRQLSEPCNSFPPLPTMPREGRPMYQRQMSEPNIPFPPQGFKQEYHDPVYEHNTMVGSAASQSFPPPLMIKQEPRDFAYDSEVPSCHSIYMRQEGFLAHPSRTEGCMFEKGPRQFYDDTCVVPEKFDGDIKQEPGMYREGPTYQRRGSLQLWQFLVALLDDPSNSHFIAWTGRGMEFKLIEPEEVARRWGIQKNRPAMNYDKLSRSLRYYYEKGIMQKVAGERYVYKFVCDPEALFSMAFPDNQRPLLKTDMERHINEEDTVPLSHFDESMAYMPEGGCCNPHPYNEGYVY
Method in brief: as §1

ERF = molecular target: T6, ERF (Homo sapiens, UniProt P50548 1-548)
T6 sequence: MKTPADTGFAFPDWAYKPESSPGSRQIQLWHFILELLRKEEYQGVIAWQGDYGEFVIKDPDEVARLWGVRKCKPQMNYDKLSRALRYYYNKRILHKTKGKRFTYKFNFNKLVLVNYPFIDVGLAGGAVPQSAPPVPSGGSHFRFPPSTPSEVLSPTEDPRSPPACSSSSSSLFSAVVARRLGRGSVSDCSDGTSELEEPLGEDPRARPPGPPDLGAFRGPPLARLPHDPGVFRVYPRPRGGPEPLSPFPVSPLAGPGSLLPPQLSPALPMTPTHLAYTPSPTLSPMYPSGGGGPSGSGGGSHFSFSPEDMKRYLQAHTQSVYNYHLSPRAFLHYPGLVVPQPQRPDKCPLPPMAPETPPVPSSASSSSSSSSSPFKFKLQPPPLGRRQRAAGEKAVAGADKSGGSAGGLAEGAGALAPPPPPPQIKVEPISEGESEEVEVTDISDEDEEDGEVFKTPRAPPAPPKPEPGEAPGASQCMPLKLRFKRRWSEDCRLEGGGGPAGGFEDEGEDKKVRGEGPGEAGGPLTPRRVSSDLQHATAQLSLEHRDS
Method in brief: as §1

ETV3L = molecular target: T7, ETV3L (Homo sapiens, UniProt Q6ZN32 1-361)
T7 sequence: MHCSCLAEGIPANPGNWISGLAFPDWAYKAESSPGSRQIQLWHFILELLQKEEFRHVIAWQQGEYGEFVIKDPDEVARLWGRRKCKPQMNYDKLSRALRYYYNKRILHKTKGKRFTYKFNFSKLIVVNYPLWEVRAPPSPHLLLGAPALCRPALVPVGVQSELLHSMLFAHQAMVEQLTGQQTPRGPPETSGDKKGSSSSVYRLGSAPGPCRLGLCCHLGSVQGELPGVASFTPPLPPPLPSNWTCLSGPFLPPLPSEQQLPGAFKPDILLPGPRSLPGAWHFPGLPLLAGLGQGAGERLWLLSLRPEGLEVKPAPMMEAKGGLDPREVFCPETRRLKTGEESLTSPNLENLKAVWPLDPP
Method in brief: as §1

ETS2 = molecular target: T8, ETS2 (Homo sapiens, UniProt P15036 1-469)
T8 sequence: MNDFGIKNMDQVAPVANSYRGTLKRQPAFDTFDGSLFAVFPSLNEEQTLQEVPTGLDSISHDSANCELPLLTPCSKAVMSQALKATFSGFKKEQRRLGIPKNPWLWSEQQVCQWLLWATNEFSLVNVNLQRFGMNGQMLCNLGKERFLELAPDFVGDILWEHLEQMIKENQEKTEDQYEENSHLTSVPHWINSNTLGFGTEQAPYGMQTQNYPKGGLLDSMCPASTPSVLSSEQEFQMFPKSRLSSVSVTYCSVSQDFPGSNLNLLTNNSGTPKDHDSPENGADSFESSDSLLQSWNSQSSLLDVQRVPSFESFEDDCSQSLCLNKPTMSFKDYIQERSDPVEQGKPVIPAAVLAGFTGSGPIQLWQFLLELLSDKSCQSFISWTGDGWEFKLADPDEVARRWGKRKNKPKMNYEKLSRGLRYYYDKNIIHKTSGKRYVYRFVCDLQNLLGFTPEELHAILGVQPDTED
Method in brief: as §1

SPDEF = molecular target: T9, SPDEF (Homo sapiens, UniProt O95238 1-335)
T9 sequence: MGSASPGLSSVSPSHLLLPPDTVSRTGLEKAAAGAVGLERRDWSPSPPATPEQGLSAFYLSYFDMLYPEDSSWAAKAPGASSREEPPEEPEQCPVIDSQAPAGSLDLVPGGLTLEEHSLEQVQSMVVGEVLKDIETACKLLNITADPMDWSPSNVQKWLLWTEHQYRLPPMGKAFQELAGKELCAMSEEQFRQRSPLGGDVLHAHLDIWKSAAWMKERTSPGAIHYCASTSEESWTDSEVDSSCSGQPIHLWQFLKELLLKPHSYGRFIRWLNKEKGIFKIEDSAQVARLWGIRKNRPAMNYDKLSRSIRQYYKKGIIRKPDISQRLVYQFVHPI
Method in brief: as §1

ETV7 = molecular target: T10, ETV7 (Homo sapiens, UniProt Q9Y603 1-341)
T10 sequence: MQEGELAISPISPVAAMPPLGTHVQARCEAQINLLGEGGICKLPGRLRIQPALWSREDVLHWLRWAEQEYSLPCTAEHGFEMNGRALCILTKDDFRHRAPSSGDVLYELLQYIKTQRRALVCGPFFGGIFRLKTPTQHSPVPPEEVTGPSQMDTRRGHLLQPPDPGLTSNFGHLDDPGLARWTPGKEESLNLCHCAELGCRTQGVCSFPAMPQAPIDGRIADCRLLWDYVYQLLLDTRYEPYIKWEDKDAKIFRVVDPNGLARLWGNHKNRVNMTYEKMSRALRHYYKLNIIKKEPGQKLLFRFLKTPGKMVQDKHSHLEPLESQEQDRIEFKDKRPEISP
Method in brief: as §1

ELF5 = molecular target: T11, ELF5 (Homo sapiens, UniProt Q9UKW6-2 1-255)
T11 sequence: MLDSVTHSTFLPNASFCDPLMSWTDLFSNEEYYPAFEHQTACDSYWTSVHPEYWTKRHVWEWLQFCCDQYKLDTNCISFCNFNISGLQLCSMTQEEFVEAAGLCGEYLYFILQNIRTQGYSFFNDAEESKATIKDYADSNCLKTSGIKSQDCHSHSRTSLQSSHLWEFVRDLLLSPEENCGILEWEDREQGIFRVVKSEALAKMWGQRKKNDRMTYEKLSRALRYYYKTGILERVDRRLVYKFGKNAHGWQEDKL
Method in brief: as §1

ETV3 = molecular target: T12, ETV3 (Homo sapiens, UniProt P41162-2 1-143)
T12 sequence: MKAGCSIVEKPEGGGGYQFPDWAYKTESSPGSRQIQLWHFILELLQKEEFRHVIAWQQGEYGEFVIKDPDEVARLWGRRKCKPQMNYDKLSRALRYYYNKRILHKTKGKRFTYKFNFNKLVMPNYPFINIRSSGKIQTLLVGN
Method in brief: as §1

ETV6 = ETV6 (Homo sapiens, UniProt P41212 1-452)
ETV6, sequence (P41212 whole entry): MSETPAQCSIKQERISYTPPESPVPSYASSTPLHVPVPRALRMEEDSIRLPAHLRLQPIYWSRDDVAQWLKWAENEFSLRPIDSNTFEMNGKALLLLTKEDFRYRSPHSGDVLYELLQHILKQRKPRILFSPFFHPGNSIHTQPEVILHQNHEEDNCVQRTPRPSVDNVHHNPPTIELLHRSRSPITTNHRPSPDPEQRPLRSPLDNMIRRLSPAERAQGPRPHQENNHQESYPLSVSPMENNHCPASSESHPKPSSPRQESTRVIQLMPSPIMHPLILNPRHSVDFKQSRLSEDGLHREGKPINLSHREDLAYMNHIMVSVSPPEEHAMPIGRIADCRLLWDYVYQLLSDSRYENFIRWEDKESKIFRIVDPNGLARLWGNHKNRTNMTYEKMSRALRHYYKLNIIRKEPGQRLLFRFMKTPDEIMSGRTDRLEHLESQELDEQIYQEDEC
Method in brief: as §1

| Sequence | binding signal (FEV) | binding signal (ETV5) | binding signal (SPIC) | binding signal (ELF4) | binding signal (ELK4) | binding signal (ETV2) | binding signal (ELF3) | binding signal (ETV1) | binding signal (ERF) | binding signal (ETV3L) | binding signal (ETS2) | binding signal (SPDEF) | binding signal (ETV7) | binding signal (ELF5) | binding signal (ETV3) | binding signal (ETV6) |
| --- | --- | --- | --- | --- | --- | --- | --- | --- | --- | --- | --- | --- | --- | --- | --- | --- |
| GTCCAT | 1.03 fold enrichment (6-mer frequency, TF over GST control) | 1.17 fold enrichment (6-mer frequency, TF over GST control) | 1.17 fold enrichment (6-mer frequency, TF over GST control) | 1.1 fold enrichment (6-mer frequency, TF over GST control) | 1.18 fold enrichment (6-mer frequency, TF over GST control) | 1.04 fold enrichment (6-mer frequency, TF over GST control) | 1.11 fold enrichment (6-mer frequency, TF over GST control) | 1.18 fold enrichment (6-mer frequency, TF over GST control) | 1.08 fold enrichment (6-mer frequency, TF over GST control) | 1.24 fold enrichment (6-mer frequency, TF over GST control) | 1.04 fold enrichment (6-mer frequency, TF over GST control) | 1.02 fold enrichment (6-mer frequency, TF over GST control) | 1.14 fold enrichment (6-mer frequency, TF over GST control) | 1.07 fold enrichment (6-mer frequency, TF over GST control) | 1.11 fold enrichment (6-mer frequency, TF over GST control) | 1.07 fold enrichment (6-mer frequency, TF over GST control) |
| TTCAGT | 1.01 fold enrichment (6-mer frequency, TF over GST control) | 1.05 fold enrichment (6-mer frequency, TF over GST control) | 1.11 fold enrichment (6-mer frequency, TF over GST control) | 1.11 fold enrichment (6-mer frequency, TF over GST control) | 1.1 fold enrichment (6-mer frequency, TF over GST control) | 1.08 fold enrichment (6-mer frequency, TF over GST control) | 1.08 fold enrichment (6-mer frequency, TF over GST control) | 1.07 fold enrichment (6-mer frequency, TF over GST control) | 1.09 fold enrichment (6-mer frequency, TF over GST control) | 1.13 fold enrichment (6-mer frequency, TF over GST control) | 1 fold enrichment (6-mer frequency, TF over GST control) | 1.07 fold enrichment (6-mer frequency, TF over GST control) | 1.04 fold enrichment (6-mer frequency, TF over GST control) | 1.05 fold enrichment (6-mer frequency, TF over GST control) | – | 1.06 fold enrichment (6-mer frequency, TF over GST control) |

From PMC7862700, “An all-to-all approach to the identification of sequence-specific readers for epigenetic DNA modifications on cytosine”
